Source: PubChem
Shown are actives, neighbours in structure and some others; about 3.5% of the full set was active somewhere.
MITF inh: inhibitors of human MITF | O75030 | inhibition, % at 2.6 µM | 0.91% of 650,000 active | AlphaScreen MITF homodimerization, bead proximity signal; in the data active = inhibition above about 50%;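 note: 0% = vehicle wells with protein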
TEAD-YAP inh: TEAD-YAP interaction inhibition; HEK-TIYL cells, TEAD-Gal4/YAP UAS-luciferase luminescence; inhibition, % at 9.12 µM; 1.4% of 640,000 active; in the data active = inhibition above about 32%;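 note: 0% = median of test compound wells and 100% = reference inhibitor wells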
FBW7 act: human FBW7 E3 ligase activation, primary screen. 0.13% of 650,000 active. AlphaScreen FBW7–phospho-cyclin E peptide binding, activator screen. normalized activity (activation), % at 26.1 µM. AID 1259310; in the data active = normalized activity above about 1.9%;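 note: purified mutant Fbw7 with reduced substrate affinity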
GPR151 activ: human GPR151 activation. 1% of 650,000 active. AID 1508602. PathHunter beta-arrestin GPR151 cells, luminescence. activation, % at 11.2 µM; in the data active = activation above about 4.9%;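 note: 0% = median of compound wells and 100% = cells with positive control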
Target sequence (Q8TDV0 whole entry, looked up): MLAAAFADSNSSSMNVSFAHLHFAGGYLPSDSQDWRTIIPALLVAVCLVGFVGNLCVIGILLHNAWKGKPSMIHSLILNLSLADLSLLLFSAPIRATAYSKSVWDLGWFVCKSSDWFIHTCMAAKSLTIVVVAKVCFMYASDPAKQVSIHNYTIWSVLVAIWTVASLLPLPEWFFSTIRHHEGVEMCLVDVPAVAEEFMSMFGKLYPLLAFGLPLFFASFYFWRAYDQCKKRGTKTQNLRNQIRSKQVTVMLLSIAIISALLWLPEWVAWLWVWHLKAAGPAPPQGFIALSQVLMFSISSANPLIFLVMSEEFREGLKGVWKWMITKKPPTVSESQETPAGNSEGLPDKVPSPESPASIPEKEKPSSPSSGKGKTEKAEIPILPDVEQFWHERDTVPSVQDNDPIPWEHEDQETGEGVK
* = called active by the depositor; ! = not active in a repeat.

SMILES	MITF inh	TEAD-YAP inh	FBW7 act	GPR151 activ
Clc1cccc(OCCn2cncn2)c1	-5.5	-6.0	-0.1	-0.6
C/C(=N/NC(=O)c1ccccc1)c1ccncc1	-8.2	-60.8	-0.1	-0.5
CN(C)c1ccc(/C=C(/NC(=O)c2ccccc2)C(=O)N/N=C\c2ccc(O)cc2)cc1	0.6	4.5	-0.4	-1.9
CC(C)n1cnc2c(Nc3ccc(F)cc3)ncnc21	17.6	54.3*	-0.1	-5.9
O=C(N/N=C/c1ccc(O)c2ncccc12)c1ccc(F)cc1	113.1*	27.3	-0.1	0.2
COc1ccc2nc(NC(=O)c3ccccc3)sc2c1	-22.4	43.5*	0.0	-7.3
Cc1cc(Oc2nnnn2-c2ccc(C(=O)O)cc2)ccc1Cl	8.4	1.9	0.0	2.4
Cc1c2cnc3nn(-c4ccccc4)c(=O)c-3cc2c(C)n1-c1ccccc1	-5.2	84.7*	-0.2	0.7
Cc1cccc(-c2nc(CS(=O)CC(=O)NC(C)C)c(C)o2)c1 (configuration not stated)	7.1	7.2	-0.1	0.8
COCCNC(=O)c1cccc(OC2CCN(CC3=CC[C@H]4C[C@@H]3C4(C)C)CC2)c1	-5.4	-5.7	-0.1	0.7
CCOC(=O)C1CCN(c2cc(NCC(=O)O)c3c4c(onc24)-c2ccccc2C3=O)CC1	70.2*	2.0	-1.3	-2.4
CCc1ccc(NS(=O)(=O)c2cc(Br)cc3c2N(C(C)=O)CC3)cc1	12.7	47.0*	0.5	-0.1
COc1ccc(C(=O)NC23CC4CC(CC(C4)C2)C3)cc1Cl	0.4	2.7	0.0	-1.4
O=c1c(O)cc2c(-c3ccccc3)c3cc(O)c(O)c(Br)c3oc-2c1Br	96.0*	-5.3	-0.6	-0.2
CCNC(=O)C(=O)N/N=C/c1cc([N+](=O)[O-])ccc1O	73.6*	5.4	-0.8	0.9
CCOc1ccc(-n2c(SCc3cccnc3)nc3c(sc(=S)n3-c3ccc(C)cc3C)c2=O)cc1	-7.4	9.3	-0.1	1.1
Cn1cccc1CN1CCN(C(=O)c2ccc([N+](=O)[O-])cc2)CC1	40.0	5.5	-0.1	0.6
Cc1sc2ncnc(NCc3ccc(Cl)cc3)c2c1C	-3.6	-2.9	0.1	0.9
COc1cccc(NC(=O)c2sc(NC(=O)/C=C/c3ccccc3)nc2C)c1	-8.0	55.4*	0.0	-0.7
CN1CCC(Oc2cc(-c3ccnc(N)n3)ccc2NC(=O)C2COc3ccc(F)cc3C2)C1 (configuration not stated)	0.7	10.7	-0.4	1.1
COc1cccc(CN(C)C(=O)c2cnc3cc(-c4cn[nH]c4)ccn23)c1	-4.8	45.6*	-0.1	-1.3
c1ccc2[nH]c(CNc3ncnc4nc(N5CCN(Cc6ccc7c(c6)OCO7)CC5)[nH]c34)nc2c1	12.4	53.6*	-0.1	-0.1
COC(=O)Nc1cccc(S(=O)(=O)N2CCOCC2)c1	7.1	-2.2	0.0	2.1
CC1=NOC(=O)/C1=C/c1ccc(O)cc1O	52.9*	0.5	0.2	0.1
Cc1cc(NS(=O)(=O)c2ccc(NC(=O)CCCOc3ccc(Cl)cc3)cc2)no1	1.4	3.8	2.9*	2.0
SMILES	MITF inh	TEAD-YAP inh	FBW7 act	GPR151 activ
O=C(Nc1nc(-c2c[nH]c3ccccc23)cs1)c1n[nH]c(=O)c2ccccc12	-3.7	36.2*	0.1	2.1
COc1ccc(-c2c(C)nn3c(NCCCN(C)C)cc(C)nc23)cc1	20.2	1.1	3.4*	0.5
Cc1ncc(CN2CCC(C(Cc3ccccc3Cl)N(C)C(=O)c3ccco3)CC2)[nH]1 (configuration not stated)	4.2	-3.4	0.1	-0.4
COc1ccc(C2C(C(=O)Nc3cc(OC)c(OC)c(OC)c3)c3ccccc3C(=O)N2C)cc1 (configuration not stated)	-5.7	53.6*	0.2	0.0
COC(=O)c1ccc(C(=O)OC)c(NS(=O)(=O)c2cc(Cl)ccc2Cl)c1	-13.6	1.5	0.2	1.2
O=C(Nc1nc2c(s1)CCCC2)c1ccccc1Cl	-6.3	44.9*	-0.2	-7.8
CC1=NN(c2cccc(C(=O)O)c2)C(=O)/C1=C\c1ccc(-c2ccc(Cl)c(C(=O)O)c2)o1	73.7*	8.6	-0.8	3.1
CC(=O)N1N=C(c2ccccc2)Cn2c(C)nc([N+](=O)[O-])c21	-11.2	-0.2	-0.2	-0.3
O=C(NC1CCCC1)c1cc(COc2ccc3ncccc3c2)on1	-3.8	39.8*	0.0	1.1
Cc1ccc(-n2ncc3c(N4CCCC4)ncnc32)cc1	-8.7	48.0*	0.3	-2.0
CCCOc1ccc(-c2c(C)n([O-])c(C)c(-c3ccc(F)cc3)[n+]2=O)cc1	18.0	-3.0	0.0	1.0
COCC(=O)Nc1sc(C)c(C)c1C(=O)OC	6.0	-0.8	-0.2	-0.7
OC1CCN(c2ccc(Nc3nccc(-c4cncc(N5CCOCC5)c4)n3)cc2)CC1	10.9	61.5*	0.3	0.2
Cc1ccc2nc(-c3ccccc3)c(N)n2c1	-1.3	68.5*	-0.1	-10.1
CCCCc1ccc(-c2nc(Nc3cc(Oc4ccccc4)cc([N+](=O)[O-])c3)c3ccccc3n2)cc1	-11.5	50.1*	-0.1	3.6
O=c1c(-c2ccc(O)cc2)coc2cc(O)cc(O)c12	14.8	43.9*!	0.0	-1.6
O=c1[nH]c2c([N+](=O)[O-])cccc2c2ccccc12	8.3	13.4	0.2	0.8
CC(=O)Nc1ccc(CN2CCc3c([nH]c4ccccc34)C2c2ccccn2)s1 (configuration not stated)	3.3	34.1*	-0.2	1.1
O=C1c2ccccc2C(=O)N1OS(=O)(=O)c1ccccc1	-1.6	-5.7	0.2	-0.2
CCOC(=O)c1[nH]c(C)c(C(=O)c2ccccc2)c1C	6.9	48.0*	0.0	1.7
COc1cc(/C=C2\SC(N3CCOCC3)=NC2=O)ccc1O	-3.9	53.6*	-0.2	-1.6
COc1ccc(Cc2nnc(N/N=C(\C)c3ccc([N+](=O)[O-])cc3)[nH]c2=O)cc1OC	9.4	10.9	-0.1	0.6
CC(=O)N1CCc2c(sc(NC(=O)/C=C/c3cccs3)c2C#N)C1	8.9	58.0*	-0.1	0.1
CC1CCCC(C)N1CCCNC(=O)Cn1c(=O)c2cccn2c2ccccc21 (configuration not stated)	-1.2	-9.4	0.3	0.2
CCc1ccc2[nH]c3nc(N/N=C/c4ccc(O)cc4)nnc3c2c1	-2.4	-4.5	-0.1	2.3
NS(=O)(=O)c1cc(C(=O)NCCOc2ccc(Cl)cc2)c(Cl)cc1Cl	-6.5	36.7*	-0.2	-0.7
CCC1CCc2c(sc(NC(=O)C3C4C=CC(C4)C3C(=O)O)c2C(=O)OC)C1 (configuration not stated)	11.0	56.5*	-0.2	-1.0
CN(C)c1ccc(-c2cnc3ccc(NCc4ccc5c(c4)OCO5)nn23)cc1	7.5	54.6*	0.0	-0.4
